Compounds with a hit are over-represented: about 4% of the library has one in this group of screens.
MLL AF4-AF9 inh: inhibitors of human MLL-AF4/AF9 interaction | P42568 | AlphaScreen, biotin-AF4 peptide binding to FLAG-AF9 | inhibition, % at 10 µM | 0.47% of 350,000 active | AID 651704;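 active = every replicate reaching a set inhibition limit, whatever the replicate mean, cut at about 25% in these data; inconclusive = mean inhibition reaches that limit but some replicates miss it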;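 also: 0% = plate neutral control median and 100% = total signal loss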
DENV2 CPE rescue: protects cells from dengue virus 2 cytopathic effect; DENV2-infected cells, cytopathic effect rescue, plate reader; CPE inhibition, % at 9.99 µM; 1.7% of 350,000 active; AID 651640; in the data active = CPE inhibition above about 20%, passing the limit was not always enough; inconclusive = no clear call, values can overlap the other calls; tested in BHK-21 cells;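 also: 0% = median of neutral control wells and 100% = median of positive control wells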
FGF22 binding-1: binders of recombinant human FGF22 by thermal shift; SYPRO orange fluorescence; percent of sucrose octasulfate shift, DMSO zero; AID 651658; 1.5% of 340,000 active; activity (Tm shift, normalised), % at 9.99 µM; Q9HCT0;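 active = mean Tm shift, scaled 0 neutral to 100 positive control, at about 1.3% or above, every replicate too, limit read from the data; inconclusive = no clear call, values can overlap the other calls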
Target sequence (Q9HCT0 whole entry, looked up): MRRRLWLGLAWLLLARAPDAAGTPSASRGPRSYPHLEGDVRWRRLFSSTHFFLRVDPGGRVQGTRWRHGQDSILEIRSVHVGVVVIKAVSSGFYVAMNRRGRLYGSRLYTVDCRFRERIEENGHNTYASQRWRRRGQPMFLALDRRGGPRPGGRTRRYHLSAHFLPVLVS
RAD52 inh: inhibitors of human RAD52 DNA annealing | recombinant RAD52 DNA annealing, FRET fluorescence | inhibition, % at 18.7 µM | 0.46% of 360,000 active;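 active = every replicate showing at least 50% inhibition; inconclusive = mean inhibition at least 50% but not in every replicate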
Target sequence (P43351 whole entry, looked up): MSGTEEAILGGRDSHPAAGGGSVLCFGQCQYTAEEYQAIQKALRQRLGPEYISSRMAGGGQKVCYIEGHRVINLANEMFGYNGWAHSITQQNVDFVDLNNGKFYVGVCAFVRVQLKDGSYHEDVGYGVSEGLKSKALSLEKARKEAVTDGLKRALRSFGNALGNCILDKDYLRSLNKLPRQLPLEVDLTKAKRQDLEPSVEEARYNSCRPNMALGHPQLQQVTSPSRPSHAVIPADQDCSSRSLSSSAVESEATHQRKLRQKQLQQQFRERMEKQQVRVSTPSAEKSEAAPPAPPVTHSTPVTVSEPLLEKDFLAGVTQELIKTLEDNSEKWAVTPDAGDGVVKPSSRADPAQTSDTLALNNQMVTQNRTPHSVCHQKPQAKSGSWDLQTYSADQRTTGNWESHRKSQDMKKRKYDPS
ERAP1 inh: ERAP1 (human) enzyme inhibition; Q9NZ08; recombinant ERAP1, Leu-AMC fluorescence, 60 min; inhibition, % at 10.7 µM; 0.15% of 340,000 active;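 active = mean replicate inhibition of at least 30%, or all replicates individually reaching that 30% level; inactive = mean below 30% and not every replicate reaching it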;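 also: 0% = neutral control wells and 100% = L-leucinethiol positive control wells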
FGF22 binding-2: FGF22 (human) binding in thermal shift; 2% of 1,000 active; AID 720646; thermal shift activity, °C (ΔTm) at 38 µM; shares compounds with FGF22 binding-1; recombinant FGF22 thermal shift, SYPRO orange fluorescence;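 active = fitted rise in melting shift crosses a set limit at or below the top valid dose tested; inconclusive = flat fit at mid-level activity, or a poor quality fit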
FGF22 TSA: binds human FGF22 shifting its melting temperature | shares compounds with FGF22 binding-1 | Thermal shift assay, SYPRO orange, melting temperature shift | Tm shift (activity), % at 38 µM | 50 tested, under 10 active;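 active = compounds whose fitted dose curve of melting temperature shift rises past a set threshold within the tested doses; inconclusive = flat curve at moderate activity, or poor curve fit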
SYPRO no-protein: compound-only SYPRO artifact for FGF22 binders; AID 743019; AC50, µM (titrated, usually from 38 µM); shares compounds with FGF22 binding-1; compound-only SYPRO orange thermal shift counter-screen, no protein; 2% of 1,000 active;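 active = rising signal whose fitted curve reaches the 0.54 level within the top valid dose, showing a melting point, actives reach about 13 µM in these data; inactive = the rest, including activity in the opposite direction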; also: value is where the raw curve crosses a fixed level and not half-maximal
* hit, by the source's call; i = inactive; ? = inconclusive; . = no result given; ! = not confirmed by another sample; [ ] = another dose, or the depositor's remark.

SMILES	MLL AF4-AF9 inh	DENV2 CPE rescue	FGF22 binding-1	RAD52 inh	ERAP1 inh	FGF22 binding-2	SYPRO no-protein	others
CCCC#Cc1ccc([C@@H]2[C@H](CO)N3C(=O)CN(S(=O)(=O)Cc4ccccc4)C[C@@H]23)cc1	3	-10	.	-7	3	.	.
CCCNC(=O)N(C)C[C@H]1Oc2cc(-c3cncnc3)ccc2S(=O)(=O)N([C@@H](C)CO)C[C@@H]1C	-3	-1	0	0	0	.	.
C[C@@H]1CCCCO[C@H](CN(C)C(=O)C2CCCCC2)[C@H](C)CN([C@H](C)CO)C(=O)c2cc(NS(C)(=O)=O)ccc2O1	2	-4	1.7*	9	-1	-0.1	i
OC(CN1CCC(Cc2ccccc2)CC1)C(F)(F)F (stereo not drawn)	-4	-9	0	-11	-2	.	.
CC(=O)Nc1ccc2sc(C)nc2c1	-3	-1	38*	-2	.	0.15	i
C[C@@H]1CCCCO[C@@H](CN(C)C(=O)NC2CCCCC2)[C@H](C)CN([C@H](C)CO)C(=O)c2cc(NC(=O)NC3CCCCC3)ccc2O1	-2	-14	0	1	0	.	.
O=C1C2C(C(=O)N1CCc1ccccc1)C1C=CC2C12CC2 (stereo not drawn)	-5	-2	2.5*	-5	-3	0.13	i
O=C(NN=C1CCCC1)c1ccc(Cl)cc1	-1	-6	0	-13	-1	.	.
CNC(=O)C[C@@H]1CC[C@@H]2[C@@H](COc3ccc(NS(=O)(=O)c4ccccc4C)cc3C(=O)N2C)O1	-2	?	20*	21	-1	-0.018[42 µM]	i
Cc1cc(C)n2c(NC3CCCC3)c(-c3cc4ccccc4o3)nc2n1	4	-9	0	-17	10	.	.
Cc1ccc(S(=O)(=O)Nc2ccc3c(c2)CC(=O)N([C@H](C)CO)C[C@@H](C)[C@H](CN(C)C(=O)Nc2ccccc2)O3)cc1	-3	8	2.2*	19	2	0.13	i
CO[C@@H](CN(C)C(=O)c1ccc2c(c1)OCO2)[C@@H](C)CN([C@@H](C)CO)S(=O)(=O)c1ccc(C)cc1	0	-4	0	3	1	.	.
C[C@@H]1CN([C@@H](C)CO)C(=O)c2cc(NS(=O)(=O)c3cn(C)cn3)ccc2O[C@@H](C)CCCCO[C@@H]1CN(C)C(=O)Nc1cccc2ccccc12	.	-18	0	.	.	.	.
N/C(=N\OC(=O)c1ccc(=O)n(Cc2ccc(Cl)cc2)c1)c1ccccn1	2	4	0	-18	-4	.	.
C[C@H](CO)N1C[C@H](C)[C@H](CN(C)C(=O)C2CCCCC2)Oc2ncc(C#Cc3ccccc3F)cc2C1=O	2	-4	0	6	0	.	.
COc1ccccc1C#Cc1ccc([C@@H]2[C@@H](CO)N3CCCCN(S(C)(=O)=O)C[C@H]23)cc1	20	9	-1	2	0	.	.
CCCN(C)C[C@H]1Oc2cc(-c3ccncc3)ccc2S(=O)(=O)N([C@H](C)CO)C[C@H]1C	-1	1	2.1*	10	-1	-0.062	i
COCCCNC(=O)C[C@@H]1C[C@@]2(C(=O)OC)CC(C)(C)CC=C2N(CCc2ccc(OC)c(OC)c2)C1=O	0	-2	0	-9	.	.	.
CN(C)C(=O)[C@]1(CCS(=O)(=O)c2ccccc2)N=C(c2ccc(OCCCO)cc2)O[C@@H]1c1ccccc1	8	3	0	31	-3	.	.
N#C[C@H]1[C@H](c2ccccc2C2=CCCCC2)[C@@H](CO)N1C(=O)NC1CCCC1	0	-12	0	6	0	.	.
CC(C)CC#Cc1cnc2c(c1)C(=O)N([C@H](C)CO)C[C@@H](C)[C@@H](CN(C)C(=O)Cc1cccnc1)O2	-3	-1	0	-4	-1	.	.
O=[N+]([O-])c1ccc(N/N=C/c2ccc[nH]2)cc1	19	18	3.1*	-29	4	0.23	i
O=C(CNc1n[nH]c(=O)[nH]c1=O)N/N=C/c1ccccc1	-11	-1	0	-9	4	.	.
C[C@H]1CN([C@@H](C)CO)C(=O)c2cc(NC(=O)CCN3CCOCC3)ccc2O[C@H]1CN(C)C(=O)NC1CCCCC1	-2	3	3.5*	4	0	0.15[42 µM]	i
O=C(Nc1ccc2c(c1)OCO2)c1cnn2cccnc12	0	-1	1.9*	-8	-1	0.13	i
SMILES	MLL AF4-AF9 inh	DENV2 CPE rescue	FGF22 binding-1	RAD52 inh	ERAP1 inh	FGF22 binding-2	SYPRO no-protein	others
Cc1ccccc1S(=O)(=O)NCC[C@H]1CC[C@H](NC(=O)C2CCC2)[C@H](CO)O1	2	-6	0	.	-3	.	.
CCc1nnc(NS(=O)(=O)c2ccc(Nc3ccc([N+](=O)[O-])c4nonc34)cc2)s1	?	14	2.0*	-114	19	0.2	i
NC(=O)CC(NC(=O)Cc1cccc2ccccc12)c1ccc(N2CCCCCC2)c([N+](=O)[O-])c1 (stereo not drawn)	-1	-4	0	3	1	.	.
C[C@@H]1CN([C@H](C)CO)C(=O)c2cc(-c3cncnc3)cnc2O[C@H]1CN(C)C(=O)Cc1ccccc1	-1	7	0	-1	-4	.	.
CO[C@H]1CN(C)C(=O)c2ccc(NC(C)=O)cc2OC[C@@H](C)N(S(C)(=O)=O)C[C@@H]1C	-4	1	0	-9	0	.	.
COc1ccccc1N(C)S(=O)(=O)c1ccc(C(=O)Nc2ccc(C(N)=O)cc2)cc1	-2	?	1.7*	-15	2	-0.094	i
Nc1cccc(Oc2c(F)c(F)c(Oc3cccc(N)c3)c(F)c2F)c1	-1	9	0	-104	-1	.	.
CCCNC(=O)C[C@H]1CC[C@@H]2[C@H](COc3ccc(NC(=O)c4ccc5c(c4)OCO5)cc3C(=O)N2C)O1	-2	4	0	7	-4	.	.
O=C(CC1SC(=O)NC1=O)Nc1ccc(Cl)cc1 (stereo not drawn)	-2	5	6.2*	-13	0	.	i
CCCC(=O)c1ccc(OCc2cn(CC(=O)c3ccc(O)cc3)nn2)cc1	1	-9	1.5*	-5	2	0.04	i
CC(=O)N1[C@@H]2Cn3c(ccc(C4=CCCCC4)c3=O)[C@H]1[C@@H](C(=O)NC1CCCC1)[C@@H]2CO	-12	8	-1	-5	3	.	.
COc1ccc(NC(=O)Nc2ccc3c(c2)C(=O)N([C@@H](C)CO)C[C@H](C)[C@@H](CN(C)S(=O)(=O)c2cn(C)cn2)OCCCC[C@H](C)O3)cc1	.	8	0	.	.	.	.
Cc1ccccc1S(=O)(=O)NCC[C@@H]1CC[C@@H](NC(=O)Nc2cccc(Cl)c2)[C@@H](CO)O1	5	?	1.3*	20	-3	-0.071[42 µM]	i
O=C(Nc1cc(Cl)cc(Cl)c1)N[C@@H]1CC[C@@H](CCNS(=O)(=O)c2cccc(F)c2)O[C@@H]1CO	2	4	2.7*!	-26	3	-0.31[42 µM]	i	FGF22 TSA=0
